A selection: hits, their analogues and other compounds. The true share with any hit is near 3.1%.
eLon inh: inhibits E. coli Lon protease. inhibition, % at 7.94 µM. 0.42% of 360,000 active. purified E. coli Lon protease, fluorescence polarization. AID 602123. P0A9M0; in the data active = inhibition above about 13%, passing the limit was not always enough;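 also: 0% = enzyme with probe and DMSO and 100% = no enzyme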
PAFAH2 FP inh: inhibitors of human PAFAH2; AID 492956; recombinant PAFAH2, FP-rhodamine activity probe, fluorescence polarization; 0.99% of 340,000 active; inhibition, % at 3.39 µM; Q99487;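 active = inhibition above the mean over all tested compounds plus 3 SD, cut at about 30% in these data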;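 also: inhibitors block probe labeling of enzyme so polarization drops; 0% = enzyme with DMSO and 100% = wells lacking PAFAH2 protein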
PAFAH1B3 FP inh: inhibitors of human PAFAH1B3. 0.28% of 340,000 active. recombinant PAFAH1B3, FP-rhodamine probe, fluorescence polarization. inhibition, % at 3.39 µM. Q15102;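 active = inhibition above the screen-wide average of all tested compounds plus 3 SD, cut at about 25% in these data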;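 also: 0% = enzyme with DMSO only and 100% = wells lacking PAFAH1B3 protein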
pPAFAH inh: inhibitors of human plasma PAF acetylhydrolase (pPAFAH). inhibition, % at 3.39 µM. recombinant pPAFAH, FP-rhodamine probe fluorescence polarization. 1.5% of 330,000 active. Q13093;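 active = inhibition above the mean inhibition across the screen plus 3 SD, cut at about 25% in these data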;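 also: inhibitors block binding of the rhodamine activity-based probe so polarization drops; 0% = enzyme with DMSO and 100% = wells lacking pPAFAH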
Target sequence (Q13093 whole entry, looked up): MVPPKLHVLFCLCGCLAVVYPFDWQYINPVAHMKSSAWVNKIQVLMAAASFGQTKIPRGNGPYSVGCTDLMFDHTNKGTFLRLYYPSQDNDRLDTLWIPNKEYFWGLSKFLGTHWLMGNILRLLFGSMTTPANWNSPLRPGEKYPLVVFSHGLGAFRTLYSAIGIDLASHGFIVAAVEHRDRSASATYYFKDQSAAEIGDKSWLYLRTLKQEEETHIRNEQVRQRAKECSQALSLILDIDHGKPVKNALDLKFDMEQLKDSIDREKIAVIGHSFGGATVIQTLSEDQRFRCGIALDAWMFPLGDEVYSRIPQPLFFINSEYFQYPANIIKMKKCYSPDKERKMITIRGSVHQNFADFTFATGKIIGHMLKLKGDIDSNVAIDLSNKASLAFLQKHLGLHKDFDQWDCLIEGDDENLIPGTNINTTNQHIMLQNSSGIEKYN
Rin1-Abl PPI inh: inhibitors of human Rin1-Abl protein interaction; 0.4% of 360,000 active; inhibition, % at 7.35 µM; TR-FRET Rin1/Abl binding, biochemical; in the data active = inhibition above about 5%, passing the limit was not always enough
PAFAH1B2 inh: PAFAH1B2 (human) inhibition; P68402; recombinant PAFAH1B2, FP-rhodamine activity probe, fluorescence polarization; inhibition, % at 3.39 µM; 1.2% of 340,000 active;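 active = inhibition above the mean of all tested compounds plus 3 SD, cut at about 24% in these data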;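 also: 0% = enzyme with DMSO and 100% = wells lacking PAFAH1B2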
PAFAH2 confirm: confirmation of human PAFAH2 inhibitors. shares compounds with PAFAH2 FP inh. recombinant PAFAH2, FP-rhodamine activity probe, fluorescence polarization. inhibition, % at 3.39 µM. 65% of 2,300 active. AID 493030;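 active = mean inhibition over three repeats above a set limit taken from the earlier primary screen, cut at about 30% in these data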;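 also: inhibitor blocks binding of rhodamine activity probe so polarization falls; 0% = enzyme with DMSO and 100% = wells lacking PAFAH2 protein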
* marks the source's active call; other numbers are inactive results.

Screening CCC(C)n1c(O)c(/C=N/Nc2ccccc2)c(=O)[nH]c1=S (stereo unspecified) returned eLon inh -37, PAFAH2 FP inh 40*, PAFAH1B3 FP inh 4, pPAFAH inh 9, Rin1-Abl PPI inh 3, PAFAH1B2 inh 7 and PAFAH2 confirm 8.
Screening COc1ccc(C(c2nnnn2C(C)(C)C)N2CCC3(CC2)C(=O)NCN3c2ccccc2)cc1 (stereo unspecified) returned eLon inh 1 and Rin1-Abl PPI inh 5.
For CCOc1ccc(N2C(=O)/C(=C/c3ccco3)C(=O)NC2=S)cc1 the results were eLon inh -21, PAFAH2 FP inh 94*, PAFAH1B3 FP inh 25, pPAFAH inh 16, Rin1-Abl PPI inh 2, PAFAH1B2 inh 22 and PAFAH2 confirm 63*.
For CCC(C)n1c(O)c(/C=N/NC(=O)c2ccncc2)c(=O)[nH]c1=S (stereo unspecified) the results were eLon inh -21, PAFAH2 FP inh 58*, PAFAH1B3 FP inh 5, pPAFAH inh 6, Rin1-Abl PPI inh -1, PAFAH1B2 inh 1 and PAFAH2 confirm 62*.
`O=C(N/N=C/C1C(=O)NC(=S)N(c2ccccc2)C1=O)c1cc(Br)c(O)c(Br)c1` (stereo unspecified) gave eLon inh -1, PAFAH2 FP inh 37*, PAFAH1B3 FP inh 8, pPAFAH inh 24, Rin1-Abl PPI inh 4, PAFAH1B2 inh 20 and PAFAH2 confirm 27.
Screening O=C1NC(=O)N(C2CCCCC2)C(=O)C1C1c2ccccc2C(=O)N1Cc1ccccc1 (stereo unspecified) returned eLon inh 5, PAFAH2 FP inh 45*, PAFAH1B3 FP inh -5, pPAFAH inh 4, Rin1-Abl PPI inh -4, PAFAH1B2 inh 17 and PAFAH2 confirm 41*.
`CCC(C)n1c(O)c(C=NCCc2ccccc2)c(=O)[nH]c1=S` (stereo unspecified) gave eLon inh 6, PAFAH2 FP inh 47*, PAFAH1B3 FP inh 2, pPAFAH inh 11, Rin1-Abl PPI inh -1, PAFAH1B2 inh 2 and PAFAH2 confirm 45*.
Screening CC1OC(OC2C=C3CCC4C(CCC5(C)C(c6ccc(=O)oc6)CCC45O)C3(C)CC2)C(O)C(OC2OC(CO)C(O)C(O)C2O)C1O (stereo unspecified) returned eLon inh 3, PAFAH2 FP inh -10, PAFAH1B3 FP inh 8, Rin1-Abl PPI inh 1 and PAFAH1B2 inh -3.
`C=C1C(=O)OC2CC3(C)OC3C3OC3C3=CC(OC3=O)C12` (stereo unspecified) gave eLon inh -6 and Rin1-Abl PPI inh 1.
Screening Cc1ccc(OC(=O)N(C)C[C@@H]2OCc3cnnn3CCCC(=O)N([C@@H](C)CO)C[C@@H]2C)cc1 returned eLon inh -3 and Rin1-Abl PPI inh 2.
Cc1ccc(N2C(=O)NC(=O)/C(=C\c3cccn3C(C)(C)C)C2=O)cc1 was read as eLon inh -14, PAFAH2 FP inh 43*, PAFAH1B3 FP inh 15, pPAFAH inh 1, Rin1-Abl PPI inh -4, PAFAH1B2 inh 1 and PAFAH2 confirm 29.
CCOC(=O)CNC(=O)N1Cc2cc(N3CCOCC3)ccc2-n2nncc2C1 was read as eLon inh -7 and Rin1-Abl PPI inh 5.
Screening CC1C(=O)CC2(C(C)C)CC12 (stereo unspecified) returned eLon inh 4 and Rin1-Abl PPI inh -2.
COc1c(OP2(=S)OCC(C)(C)CO2)cnn(C2CCCCC2)c1=O was read as eLon inh 8 and Rin1-Abl PPI inh 0.
Screening CCC(C)n1c(O)c(C=NCCN2CCOCC2)c(=O)[nH]c1=S (stereo unspecified) returned eLon inh 3, PAFAH2 FP inh 25, PAFAH1B3 FP inh 7, pPAFAH inh 7, Rin1-Abl PPI inh -1 and PAFAH1B2 inh 3.
O=C(N/N=C/c1c(O)n(C2CCCCC2)c(=S)[nH]c1=O)c1ccccc1 was read as eLon inh -2, PAFAH2 FP inh 6, PAFAH1B3 FP inh 19, pPAFAH inh 12, Rin1-Abl PPI inh -1 and PAFAH1B2 inh 5.

Assay outcomes (PubChem BioAssay)
